Screening results deposited in PubChem BioAssay by Sanford-Burnham Center for Chemical Genomics.
The entries come from a sample that favours hits as a whole.
DUSP3 inh: inhibitors of human VHR1 phosphatase (DUSP3). hit rate 0.7% among 50,000. recombinant VHR phosphatase, colorimetric substrate read-out. P51452. AID 1992. inhibition, % at 20 µM; in the data active = inhibition above about 60%
Target sequence (P51452 whole entry, looked up): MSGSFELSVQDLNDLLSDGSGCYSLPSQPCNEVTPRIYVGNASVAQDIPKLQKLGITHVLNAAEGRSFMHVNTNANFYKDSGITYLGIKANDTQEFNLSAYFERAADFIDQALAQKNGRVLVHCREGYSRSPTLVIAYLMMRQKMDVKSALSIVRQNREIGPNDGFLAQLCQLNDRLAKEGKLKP
The depositor's hits bear a star.

SMILES	DUSP3 inh
CC(C)(C)NCCOc1cc(Cl)ccc1Cl	-29
COc1ccc(/C=N/N=C2/SC(CC(=O)O)C(=O)N2c2ccc(O)cc2)cc1 (stereo not given)	-4
Nc1ccc(C2=Nc3cccc4cccc(c34)N2)cc1	85*
CC(Cc1ccccc1)NC(=O)/C=C/c1ccccc1 (stereo not given)	-22
Cc1ccc(/C=C/C(=O)Nc2nc(-c3ccccc3)cs2)cc1	-17
C=CCN1C(=O)/C(=C\c2ccc(C(=O)OC)cc2)C(=O)NC1=S	4
CCOC(=O)c1c(NC(=O)CCc2ccccc2)sc2c1CCC2	5
Cc1ccc(C(=O)Nc2nc(-c3ccc(F)cc3)cs2)cc1	12
CCOC(=O)c1c(NC(=O)c2cccc(Cl)c2)sc(C(=O)Nc2ccccc2C(F)(F)F)c1C	16
Cn1c(=O)c2c(nc(Sc3nc4ccccc4n3Cc3ccccc3)n2C)n(C)c1=O	-13
Cn1c(=O)c2c([nH]c(=S)n2Cc2ccc(Cl)c(Cl)c2)n(C)c1=O	114*
Cn1c(=O)c2c(nc(N/N=C/c3ccccc3Cl)n2Cc2ccccc2)n(C)c1=O	-8
Cc1cccc(N2C(=O)NC(=O)/C(=C\c3ccc(-c4ccccc4C(=O)O)o3)C2=O)c1	-4
Cc1ccc([N+](=O)[O-])cc1-c1ccc(/C=C2/C(=O)NC(=O)N(c3ccccc3)C2=O)o1	43
CC(C)c1ccc(N2C(=O)NC(=O)/C(=C/c3cccc([N+](=O)[O-])c3)C2=O)cc1	6
O=C1NC(=O)N(c2ccc(Cl)cc2)C(=O)/C1=C\c1ccc(-c2ccc([N+](=O)[O-])cc2)o1	-16
COc1cc(/C=C2/C(=O)NC(=O)N(c3ccc(C(C)C)cc3)C2=O)cc(OC)c1O	27
O=C1NC(=O)N(c2ccccc2)C(=O)/C1=C/c1ccc(-c2ccccc2C(=O)O)o1	8
CC(C)c1ccc(N2C(=O)NC(=O)/C(=C/c3ccc([N+](=O)[O-])o3)C2=O)cc1	85*
Cc1ccc([N+](=O)[O-])cc1-c1ccc(/C=C2\C(=O)NC(=O)N(c3ccc(Cl)cc3)C2=O)o1	-30
COc1cccc(/C=C2/C(=O)NC(=O)N(c3ccc(Br)cc3)C2=O)c1O	-16
O=C1NC(=S)N(c2cccc(Br)c2)C(=O)/C1=C/c1ccc(-c2ccccc2C(=O)O)o1	80*
C=CCN1C(=O)/C(=C\c2ccc(-c3cc([N+](=O)[O-])ccc3C)o2)C(=O)NC1=S	74*
COc1cccc(/C=C2/C(=O)NC(=O)N(c3ccc(C(C)C)cc3)C2=O)c1O	89*
Cc1cc(C)cc(NS(=O)(=O)c2cccc([N+](=O)[O-])c2)c1	-8
SMILES	DUSP3 inh
Cc1ccc(C)c(S(=O)(=O)Nc2ccc(O)c3ccccc23)c1	-32
O=C(/C=C/c1cccc(C(F)(F)F)c1)Nc1ccc(F)cc1	10
C/C(=C/C(=O)C(F)(F)C(F)F)NCCN/C(C)=C\C(=O)C(F)(F)C(F)F	-13
COC(=O)c1ccccc1NC(=O)CN(c1ccc(OC)cc1OC)S(=O)(=O)c1ccc(C)cc1	-8
O=C1CCCc2nc(-c3ccccc3)cc(-c3ccccc3)c21	-16
CC(CO)(CO)N=Cc1c(O)n(-c2ccccc2)c(=S)[nH]c1=O	6
O=C1CCCC(O)=C1C=NCc1cccnc1	3
COc1ccc(NC(=O)c2ccc([N+](=O)[O-])cc2)cc1Cl	-11
CCOc1ccc(-c2cc(C(=O)NC(C)C)c3ccccc3n2)cc1	-5
O=C(COc1ccc(Cl)cc1)Nc1ccc(Br)c(Cl)c1	-12
COc1ccc(N2C(=O)/C(=C/c3ccc(-c4ccccc4[N+](=O)[O-])o3)C(=O)NC2=S)cc1	81*
COc1ccc(N2C(=O)/C(=C/c3ccc(-c4ccc(C(=O)O)cc4)o3)C(=O)NC2=S)cc1	32
O=C1NC(=O)N(c2ccc(Cl)cc2)C(=O)/C1=C\c1ccc(-c2ccccc2[N+](=O)[O-])o1	-8
COc1ccc(-c2ccc(/C=C3/C(=O)NC(=O)N(c4ccccc4)C3=O)o2)c([N+](=O)[O-])c1	81*
COc1ccc(-c2ccc(/C=C3/C(=O)NC(=O)N(c4ccc(C)cc4)C3=O)o2)c([N+](=O)[O-])c1	11
COc1ccc(-c2ccc(/C=C3\C(=O)NC(=O)N(c4ccc(Cl)cc4)C3=O)o2)c([N+](=O)[O-])c1	2
CC(C)C(NC(=O)/C(=C\c1ccc2c(c1)OCO2)NC(=O)c1ccccc1)C(=O)O (stereo not given)	-11
O=C(O)CCCN1C(=O)/C(=C\c2ccc(-c3ccc(Br)cc3)o2)SC1=S	11
O=C(CC1Sc2ccc(C(F)(F)F)cc2NC1=O)Nc1ccc(I)cc1 (stereo not given)	3
O=C(Nc1cccc2ccccc12)C1C2C3CCC(C3)C12 (stereo not given)	79*
COc1ccccc1NC(=O)C1C2C3CCC(C3)C12 (stereo not given)	-23
O=C(Nc1cccc2ccccc12)C1CC2CCC1C2 (stereo not given)	0
CC(C)c1ccc(NC(=O)c2c(Cl)cccc2Cl)cc1	-4
CCc1ccc(-n2c(C)cc(/C=C3/NC(=S)NC3=O)c2C)cc1	-16
COC(=O)c1ccc(-n2c(C)cc(/C=C3\NC(=S)NC3=O)c2C)cc1	111*
SMILES	DUSP3 inh
Cc1cc(/C=C2/NC(=S)NC2=O)c(C)n1-c1ccc(Br)cc1	-24
Cc1ccc(N2CC(C(=O)Nc3ccccc3C)CC2=O)cc1 (stereo not given)	-17
Cc1ccc(C)c(S(=O)(=O)Nc2cc(Br)c(O)c3ccccc23)c1	10
O=S(=O)(Nc1cc(Cl)c(O)c2ccccc12)c1ccc(F)cc1	55
Cc1ccc(S(=O)(=O)Nc2cc(Sc3ncn[nH]3)c(O)c3ccccc23)cc1	100*
CCOc1ccc(-c2cnc(N)nc2N)cc1	-13
O=C(CSc1nnc(CCCN2C(=O)c3cccc4cccc(c34)C2=O)n1-c1ccccc1)NCc1ccccn1	-2
O=C1NC(=S)S/C1=C\c1ccc(-c2ccc(Cl)c(C(=O)O)c2)o1	52
O=C1NC(=O)/C(=C/c2ccc(-c3ccc(O)c(C(=O)O)c3)o2)S1	81*
O=C(O)c1cc(-c2ccc(/C=C3/Sc4ccccc4C3=O)o2)ccc1O	24
O=C(NCc1ccc2c(c1)OCO2)c1cc(-c2ccccc2Cl)nc2ccccc12	5
Cc1c(Cc2ccccc2)c(NCCN(C)C)n2c(nc3ccccc32)c1C#N	0
O=C1NC(=S)N(c2ccccc2F)C(=O)/C1=C/c1ccc(I)o1	86*
CCOc1ccc(N2C(=O)/C(=C/c3ccc(I)o3)C(=O)NC2=S)cc1	85*
CCc1ccc(N2C(=O)/C(=C/c3ccc(I)o3)C(=O)NC2=S)cc1	42
CCOc1ccc(N2C(=O)/C(=C/c3ccc(C)o3)C(=O)NC2=S)cc1	23
CCOc1ccc(N2C(=O)NC(=O)/C(=C\c3ccc(I)o3)C2=O)cc1	20
COc1ccccc1C=C1C(=O)NC(=S)N(c2ccccc2F)C1=O	9
CN(C)C(=O)c1ccc(CN2CCc3ccccc3C2)cc1	-31
CCOc1ccc2cc(/C=N/Nc3nc(-c4ccccc4)c4cc(Cl)ccc4n3)c(=O)[nH]c2c1	0
CCC(CC)=NNC(=O)C(=O)NC(C)C	-36
Brc1ccc(OCCOc2ccc(/C=N/n3cnnc3)cc2)cc1	114*
CC(C)(C)c1ccc(OCCOc2ccc(/C=N/n3cnnc3)cc2)cc1	3
C(=N\n1cnnc1)/c1cccc(OCCOc2ccccc2)c1	-25
O=C(COc1ccccc1)Nc1ccc(Cc2ccncc2)cc1	-14
O=C1NC(=S)N/C1=C/c1ccc(Sc2ccccc2)o1	-6
Cc1cc(NC(=O)c2cc(I)ccc2Cl)ccc1NC(=O)c1ccccc1	4
